In the library only some 10% were active in any assay of this set; here they are far more common.
HCT116 PTEN-null: suppresses growth of cells with PTEN deletion. HCT116 PTEN-null viability, CellTiter-Glo, 60 h; hits give low values. viability, % at 10 µM. actives 1.2% (n = 140,000). AID 827;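 active means viability at or below a set limit, 4 SD under the median of all tested compounds, cut at about 3.7% in these data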;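 further: PTEN knockout HCT116 line with beta catenin targeted HCT116 as companion control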
ROMK mod: modulators of human ROMK potassium channel; B-score at 10 µM; Tet-inducible ROMK, thallium flux fluorescence; actives lie on both sides; actives 2% (n = 130,000); AID 1918;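 active means signal ratio slope over the read window, or its plate-corrected B-score, at least 3 SD from the plate mean, either direction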;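 further: B-score of the F/F0 ratio slope over 7 to 12 s after thallium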
Target sequence (P48048 whole entry, looked up): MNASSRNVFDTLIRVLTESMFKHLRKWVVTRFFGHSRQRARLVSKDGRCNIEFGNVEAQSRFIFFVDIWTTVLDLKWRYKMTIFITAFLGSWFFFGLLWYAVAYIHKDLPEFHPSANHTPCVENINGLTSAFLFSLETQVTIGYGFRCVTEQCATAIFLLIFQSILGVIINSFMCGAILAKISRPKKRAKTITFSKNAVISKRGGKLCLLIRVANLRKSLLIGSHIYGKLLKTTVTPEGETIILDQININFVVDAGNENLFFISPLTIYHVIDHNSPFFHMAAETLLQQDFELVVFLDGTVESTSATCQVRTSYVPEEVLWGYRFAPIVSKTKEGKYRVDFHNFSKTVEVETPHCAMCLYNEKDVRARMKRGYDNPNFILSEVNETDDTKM
bCat KO growth: beta-catenin-lacking colon tumor cell growth suppression. viability, % at 10 µM. HCT116 beta-catenin knockout viability, CellTiter-Glo, 60 h; hits give low values. actives 1.5% (n = 140,000);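 active means viability at or under a set limit, the compound median less 4 SD, cut at about 6% in these data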;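 further: 0% = Hyamine 1622 control at 20 µM and 100% = untreated cell control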
Lmaj promast: reduces viability of Leishmania major promastigotes. resazurin fluorescence viability. inhibition, % at 10 µM. actives 9% (n = 200,000); in the data active means inhibition above about 50%;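 further: promastigotes grown with compound for 44 hours at 28 °C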
p97 inhibitor: human p97 ATPase inhibition. P55072. recombinant p97 ATPase, Kinase-Glo ATP luminescence, 3 h. inhibition, % at 8 µM. actives 0.42% (n = 220,000). AID 1481; in the data active means inhibition above about 15%;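 further: 0% = DMSO vehicle and 100% = wells lacking enzyme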
INS promoter inh: TRM-6 insulin promoter activity inhibition. AID 1273. TRM-6 cells (human fetal islet line), insulin promoter-eGFP reporter, imaging; reporter expression induced with tamoxifen. inhibition, % at 2 µM. actives 0.9% (n = 130,000);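 active means inhibition above the mean plus 3 SD, with well images judged a real hit on visual review, cut at about 60% in these data, passing the limit was not always enough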
Active calls of the source: *; x = no result shown.

SMILES | HCT116 PTEN-null | ROMK mod | bCat KO growth | Lmaj promast | p97 inhibitor | INS promoter inh
Cc1ccc2[nH]c3c(=O)n(N)c(C)nc3c2c1 | x | 0.832 | x | 7.6 | 2.3 | 93.8*
COc1ccc(OCCC(=O)OCC(=O)NCc2ccc(F)cc2)cc1 | x | -0.193 | x | 1.2 | -4.7 | x
CCOC(=O)C1CCCN(Cc2ccc(OCC)cc2)C1 (centres undefined) | 102.4 | x | 96.0 | 89.5* | -0.9 | -64.3
O=C(CN1CCN(Cc2ccccc2)CC1)Nc1cccc(S(=O)(=O)N2CCCCCC2)c1 | x | 0.503 | x | 78.5* | -2.1 | x
Cc1ccc2nc(/C(C#N)=C/c3cn[nH]c3-c3ccc(F)cc3)[nH]c2c1 | 1.2* | x | 1.5* | 26.1 | 9.8 | -2.6
COc1ccc(C2C3=C(N=C4SCC(=O)N42)c2ccccc2CC3)cc1OC (centres undefined) | 85.5 | x | 91.8 | 0.1 | 4.4 | -8.8
Cc1cc(C(=O)CSc2nc(N)cc(N)n2)c(C)n1C1CC1 | x | 0.236 | x | 9.8 | 9.5 | 0.0
O=C(COc1ccc(-c2nnc(N3CCCCC3)c3ccccc23)cc1)N1CCCCC1 | 84.2 | -3.2* | 90.6 | -3.1 | -9.3 | 20.0
CC(=O)c1cc(C#N)c(N2CCOCC2)nc1C | x | -0.297 | x | -3.4 | 0.0 | x
COc1ccc(C)cc1S(=O)(=O)N(CC(=O)Nc1cccc([N+](=O)[O-])c1)c1ccccc1 | 83.3 | x | 88.8 | 56.0* | 2.6 | x
CN(C(=O)C(Cl)Cl)C1CC2C=CC1C2 (centres undefined) | x | -0.432 | x | x | 4.8 | x
Oc1ccc(COCc2ccccc2)c2cccnc12 | 2.3* | -1.51 | 3.9* | 100.5* | 5.8 | x
O=C(CCC1CCCC1)N1CCC(N2CCN(c3ccccc3)CC2)CC1 | x | -0.167 | 77.3 | 93.3* | -5.9 | x
